Molecules are shown by their SMILES. Structures can show the parent of a compound that is named as a salt.

This assay has as its system MDA-MB-468. As to the kind of experiment: phospho-S6 immunofluorescence (DAPI-normalised), per-plate z-score; higher = higher phospho-S6 signal (less pathway suppression). As to conditions: co-treatment: vehicle; 24 h. Here is the method:
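GPCR-targeted compound library (MedChemExpress HY-L006) tested on MDA-MB-468 PTEN-null TNBC cells in 384-well plates at 0.1, 1 or 10 uM, combined with vehicle, GDC0941 450 nM or lapatinib 1 uM, for 24 h. Phospho-S6 (S240/244) immunofluorescence normalised to DAPI and expressed as a per-plate z-score; values are the mean of biological triplicates.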
Regarding `CCCCC1=NC2(CCCC2)C(=O)N1Cc1ccc(-c2ccccc2-c2nnn[nH]2)cc1` [Irbesartan] (compound 10 µM), the “phospho-S6 immunofluorescence (z-score)” value stood at 0.09.

Take `Cc1c(CC(=O)O)c2cccnc2n1Cc1ccc(S(C)(=O)=O)cc1C(F)(F)F` [Fevipiprant] (compound 10 µM): the “phospho-S6 immunofluorescence (z-score)” value was -0.9. Regarding `OCC1OC(n2cnc3c(NCCc4ccccc4)ncnc32)C(O)C1O` (stereo not given) [N6-(2-Phenylethyl)adenosine] (compound 10 µM), the “phospho-S6 immunofluorescence (z-score)” value was determined as 0.72.

`CCCN[C@H]1CCc2nc(N)sc2C1` [Pramipexole (dihydrochloride)] (compound 10 µM): the “phospho-S6 immunofluorescence (z-score)” value was 0.17. Under `C[N+](C)(C)CCOC(N)=O` [Carbamoylcholine (chloride)] (compound 10 µM) stands 0.87; under `CC1(C)O[C@@H]2C[C@H]3[C@@H]4CCC5=CC(=O)C=C[C@]5(C)[C@@]4(F)[C@@H](O)C[C@]3(C)[C@]2(C(=O)CO)O1` [Triamcinolone (acetonide)] (compound 10 µM), -1.2. With `CCCCC(=O)N(Cc1ccc(-c2ccccc2-c2nnn[nH]2)cc1)[C@H](C(=O)O)C(C)C.CCOC(=O)[C@H](C)C[C@@H](Cc1ccc(-c2ccccc2)cc1)NC(=O)CCC(=O)O` (compound 10 µM), the “phospho-S6 immunofluorescence (z-score)” value is 0.21. Under `C=CCN1CCCC1CNC(=O)c1cc(S(N)(=O)=O)cc(OC)c1OC` (stereo not given) [Veralipride] (compound 10 µM) stands 0.08; under `Cc1sc(C)c(C(=O)NC2(c3ccc(C(=O)O)cc3)CC2)c1Cc1ccc(C(F)(F)F)cc1` (compound 10 µM), 0.73.

In the case of `N[C@@H](Cc1ccc(O)c(O)c1)C(=O)O` (compound 10 µM), the “phospho-S6 immunofluorescence (z-score)” value was -0.55.
